Results on eight compounds are retold here after PubChem BioAssay (NCI).

Some test systems named below: NCI-H23 lung; NCI-H226 lung; NCI-H322M lung; HOP-62 NSCLC; NCI-H460 lung; HOP-92 NSCLC; NCI-H522 lung; A549/ATCC NSCLC; 786-0 renal; COLO 205 colon; K-562 leukemia; MALME-3M melanoma; MDA-MB-231 breast; RXF 393 renal; SF-268 CNS; SF-295 CNS; SF-539 CNS; UACC-257 melanoma; M14 melanoma.
Common to all, as to experiment: NCI-60 one-dose screen, 48 h (100 = growth as untreated, 0 = no growth, -100 = all killed)
Common to all, as to settings: 10 µM unless noted

The structures appear in SMILES notation. About 83,000 compounds went through this panel and 20% of them were active in at least one assay; those are over-represented in the sample as a whole.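 48-hour exposure, single concentration, 96-well plates; percent growth endpoint where 0 means no net growth. Active: below 10.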 A number with no mark means an inactive call. The source made the active and inactive calls.

With `COC(=O)c1cc(Cl)cc([N+](=O)[O-])c1O`, the growth in the experiment on NCI-H23 lung was 111%; in the experiment on NCI-H226 lung, 97.9%; with NCI-H322M lung it was 115%; in the experiment on HOP-62 NSCLC, 104%; with NCI-H460 lung it was 116%; in the experiment on HOP-92 NSCLC, 83.8%. Moreover, the growth in the experiment with NCI-H522 lung was 99.5%; in the experiment with A549/ATCC NSCLC it was 105%; in the experiment with 786-0 renal, 108%; with COLO 205 colon it was 115%; in the experiment on K-562 leukemia, 68.9%; with MALME-3M melanoma it was 114%. In addition, the growth was 123% in the experiment on MDA-MB-231 breast; 97.1% in the experiment with RXF 393 renal; 112% in the experiment on SF-268 CNS; 101% in the experiment on SF-295 CNS; 107% in the experiment with SF-539 CNS; 100% in the experiment on UACC-257 melanoma. The growth in the experiment on M14 melanoma was 94.9%.
In the case of `CSCCC1NC(=O)C(C(C)=Nc2ccccc2)=C1O` (stereo unspecified), the growth in the experiment on NCI-H23 lung is 105%; with NCI-H226 lung, 112%; in the experiment with NCI-H322M lung, 102%; with HOP-62 NSCLC, 107%; in the experiment on NCI-H460 lung, 114%; with HOP-92 NSCLC, 108%. The growth in the experiment on NCI-H522 lung is 116%; in the experiment on A549/ATCC NSCLC, 101%; with 786-0 renal it was 98.9%; with COLO 205 colon, 105%; in the experiment on K-562 leukemia, 124%; with MALME-3M melanoma, 112%. In addition, the growth in the experiment with MDA-MB-231 breast is 109%; with RXF 393 renal it was 109%; with SF-268 CNS, 111%; with SF-295 CNS it was 97.7%; with SF-539 CNS, 119%; in the experiment on UACC-257 melanoma, 113%. Further, in the experiment on M14 melanoma, the growth was 103%.
In the case of `Nc1cccc(S(=O)(=O)c2cccc(N)c2)c1`, the growth in the experiment with NCI-H23 lung was 111%; in the experiment with NCI-H226 lung it was 107%; in the experiment on NCI-H322M lung it was 124%; in the experiment on HOP-62 NSCLC, 111%; with NCI-H460 lung it was 120%; with HOP-92 NSCLC, 97%. Also, the growth in the experiment with NCI-H522 lung is 111%; in the experiment with A549/ATCC NSCLC, 111%; in the experiment with 786-0 renal it was 108%; with COLO 205 colon, 117%; with K-562 leukemia it was 10.5%; with MALME-3M melanoma it was 115%. Further, the growth in the experiment on MDA-MB-231 breast is 105%; with RXF 393 renal it was 138%; with SF-268 CNS, 107%; in the experiment with SF-295 CNS, 100%; in the experiment with SF-539 CNS it was 113%; in the experiment on UACC-257 melanoma, 119%. Further, the growth in the experiment with M14 melanoma is 107%.
With `COc1cc(C2=NOC(c3cc(OC)c(OC)c(OC)c3)C2)ccc1OCCCCOc1cc2c(cc1OC)C(=O)N1CCC[C@H]1C=N2` (stereo partly specified), the growth in the experiment on NCI-H23 lung is -15.9% (active); in the experiment with NCI-H226 lung, 9.32% (active); with NCI-H322M lung it was -6.38% (active); in the experiment on HOP-62 NSCLC it was 9.48% (active); in the experiment with NCI-H460 lung, -29.6% (active); with HOP-92 NSCLC, -29.3% (active). Besides, the growth was -41.7% (active) in the experiment on NCI-H522 lung; 6.75% (active) in the experiment on A549/ATCC NSCLC; -4.62% (active) in the experiment on 786-0 renal; -78% (active) with COLO 205 colon; 7.5% (active) with K-562 leukemia; -72.2% (active) with MALME-3M melanoma. Moreover, the growth was 12.3% with MDA-MB-231 breast; -79% (active) with RXF 393 renal; -29.5% (active) in the experiment on SF-268 CNS; 13.4% in the experiment on SF-295 CNS; -89.6% (active) in the experiment on SF-539 CNS; 13.7% in the experiment on UACC-257 melanoma. For the same compound, the growth in the experiment on M14 melanoma is -43.7% (active).
For `CN(C)c1ccc(Nc2c3ccccc3nc3ccccc23)cc1`, the growth is 16% with NCI-H23 lung; -38.3% (active) in the experiment with NCI-H226 lung; 15.5% in the experiment on NCI-H322M lung; 32.6% in the experiment on HOP-62 NSCLC; -26.6% (active) in the experiment with NCI-H460 lung; -7.43% (active) in the experiment on HOP-92 NSCLC. Besides, the growth is 20.4% in the experiment on NCI-H522 lung; 14.2% with A549/ATCC NSCLC; 9.08% (active) with 786-0 renal; -51.7% (active) in the experiment on COLO 205 colon; 8.82% (active) with K-562 leukemia; -14% (active) in the experiment with MALME-3M melanoma. Also, the growth with MDA-MB-231 breast was 43%; in the experiment with RXF 393 renal it was 21.6%; in the experiment with SF-268 CNS, 27.7%; in the experiment on SF-295 CNS it was -7.58% (active); in the experiment on SF-539 CNS it was 17.5%; with UACC-257 melanoma, 18.3%. Besides, the growth in the experiment on M14 melanoma is 18.5%.
As to `CC(C)(C)NC(=O)C(OC(=O)C1CCc2cc(F)ccc2O1)c1ccccc1Cl` (stereo unspecified), the growth with NCI-H23 lung is 93.5%; in the experiment with NCI-H226 lung, 95.6%; in the experiment with NCI-H322M lung, 95.6%; with HOP-62 NSCLC it was 94.4%; in the experiment on NCI-H460 lung it was 104%; in the experiment with HOP-92 NSCLC, 89%. Also, the growth with NCI-H522 lung is 82.4%; with A549/ATCC NSCLC it was 98.6%; in the experiment with 786-0 renal, 100%; in the experiment with COLO 205 colon it was 130%; in the experiment on K-562 leukemia, 103%; in the experiment with MALME-3M melanoma, 94.4%. Besides, the growth in the experiment with MDA-MB-231 breast is 92.4%; in the experiment on RXF 393 renal it was 96.3%; with SF-295 CNS, 95.4%; in the experiment on SF-539 CNS it was 108%; in the experiment on UACC-257 melanoma, 106%; in the experiment with M14 melanoma, 94.9%.
Turning to `COc1cc2c(cc1OCCCOc1cc3c(cc1OC)C(=O)N1CCC[C@H]1C=N3)C=CC(C)(C)O2`, the growth is 107% in the experiment on NCI-H23 lung; 82.7% in the experiment on NCI-H226 lung; 133% in the experiment with NCI-H322M lung; 101% in the experiment on HOP-62 NSCLC; 108% with NCI-H460 lung; 66.3% with HOP-92 NSCLC. The growth with NCI-H522 lung was 83.7%; in the experiment on A549/ATCC NSCLC, 99.3%; with 786-0 renal, 102%; in the experiment on COLO 205 colon it was 103%; with K-562 leukemia it was 71.2%; with MALME-3M melanoma, 152%. The growth in the experiment on MDA-MB-231 breast was 88.6%; with RXF 393 renal it was 94.8%; in the experiment on SF-268 CNS, 91.2%; in the experiment with SF-295 CNS, 123%; in the experiment on SF-539 CNS it was 126%; in the experiment with UACC-257 melanoma it was 83.9%. Moreover, the growth with M14 melanoma is 111%.
Take `CCCCCCCCCCCCCCCCCC1=NC(C)(C)CN1C(C)(C)CO`: the growth with NCI-H23 lung was -14.5% (active); in the experiment with NCI-H226 lung it was 22.9%; in the experiment with NCI-H322M lung, 16.3%; in the experiment with HOP-62 NSCLC, -100% (active); in the experiment on NCI-H460 lung, -100% (active); with HOP-92 NSCLC it was -6.66% (active). The growth was -84.8% (active) in the experiment with NCI-H522 lung; -93.8% (active) with A549/ATCC NSCLC; -37.5% (active) with 786-0 renal; -99.8% (active) in the experiment on COLO 205 colon; -56.6% (active) with K-562 leukemia; -58.1% (active) in the experiment with MALME-3M melanoma. The growth with MDA-MB-231 breast was -71.6% (active); in the experiment with RXF 393 renal it was -68.7% (active); in the experiment on SF-268 CNS, -84.6% (active); in the experiment on SF-295 CNS it was 54.3%; in the experiment on SF-539 CNS it was -45% (active); in the experiment on UACC-257 melanoma, -41% (active). Also, in the experiment on M14 melanoma, the growth is -100% (active).
